Inconclusive results are not listed. The source holds several records for some structures; these can differ, active in one and inactive in another. Calls of active or inactive are those of the source. How the source made its calls, unless noted: active means hit-call score of the fitted dose curve at least 0.9, where 1 is the maximum; inactive means score below 0.9.
Assays:
[1] = biological target: Retinoic acid receptor RXR-alpha (Homo sapiens) (UniProt P19793); assay: OT_NURR1_NURR1RXRa_1440: Odyssey Thera (OT) 24-hour HEK293T Protein Complementation Assay for Nurr1/retinoid X receptor (RXR) (AID 2283386; active means hit-call score of the fitted dose curve at least 0.9, where 1 is the maximum)
How it was run: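 Measured as fluorescence from a reconstituted split reporter, this 24 h HEK293T complementation assay scores compound-induced gain of Nurr1/RXRα association relative to DMSO.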

[2] = biological target: Peroxisome proliferator-activated receptor gamma (Homo sapiens) (UniProt P37231); assay: OT_PPARg_PPARgSRC1_0480: Odyssey Thera (OT) 8-hour Protein-Complementation Assay for Peroxisome Proliferator-activated Receptor Gamma / SRC-1 Co-activator (AID 2283387; active means hit-call score of the fitted dose curve at least 0.9, where 1 is the maximum;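 further: nuclear to cytoplasmic split Venus YFP fluorescence ratio reporting PPARg SRC-1 interaction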)
How it was run: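 Split-YFP (IFP1/IFP2) PPARg/SRC-1 reporter, HEK293T, 37 °C, 5% CO2; 8 h compound; formaldehyde fix + Draq5; high-content imaging, N/C ratio, ≥350 cells/image, positive direction vs DMSO.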

[3] = biological target: Peroxisome proliferator-activated receptor gamma (Homo sapiens) (UniProt P37231); assay: OT_PPARg_PPARgSRC1_1440: Odyssey Thera (OT) 24-hour Protein-Complementation Assay for Peroxisome Proliferator-activated Receptor Gamma/ SRC-1 Co-activator (AID 2283388; active means hit-call score of the fitted dose curve at least 0.9, where 1 is the maximum;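 further: nuclear to cytoplasmic ratio of reconstituted Venus YFP fluorescence in fixed imaged cells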)
How it was run: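 Protein-fragment complementation between PPARg and coactivator SRC-1 was measured by fluorescence imaging in transiently transfected HEK293T cells after 24 h treatment. Signal was quantified as N/C ratio in the 488 nm channel, with DMSO as negative control.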

[4] = CEETOX_H295R_11DCORT: CeeTox H295R High-throughput Steroidogenesis Assay for 11-Deoxycortisol (11DCORT) (AID 2283432); conditions: actives raise or lower the signal
How it was run: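 Steroidogenesis in human H295R cells: 48 h chemical exposure after forskolin priming, 11-deoxycortisol measured by LC-MS/MS.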

[5] = CEETOX_H295R_OHPREG: CeeTox H295R High-throughput Steroidogenesis Assay for OH-Pregnenolone (OHPREG) (AID 2283434); conditions: actives raise or lower the signal
How it was run: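 Hormone levels in spent medium were measured by tandem mass spectrometry following liquid-liquid extraction. Cells (H295R) had been forskolin-stimulated (10 uM, 48 h) before a 48 h chemical exposure at 0.1% DMSO, with activity fitted in both directions against DMSO.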

[6] = CEETOX_H295R_OHPROG: CeeTox H295R High-throughput Steroidogenesis Assay for OH-Progesterone (OHPROG) (AID 2283435); conditions: actives raise or lower the signal;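 on AC50: 17alpha-hydroxyprogesterone secreted into medium measured by HPLC-MS/MS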
How it was run: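 Secreted 17alpha-hydroxyprogesterone is read by tandem MS from media of forskolin-primed H295R cells dosed with chemical for 48 h. Activity is fitted in both directions against DMSO baseline; cytotoxic concentrations are re-tested diluted.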

[7] = CEETOX_H295R_ANDR: CeeTox H295R High-throughput Steroidogenesis Assay for Androstenedione (ANDR) (AID 2283436); conditions: actives raise or lower the signal;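 further: human H295R adrenal cells exposed for 48 h with androstenedione measured in medium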
How it was run: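 Read-out is androstenedione secreted into medium, measured by tandem mass spectrometry after liquid-liquid extraction. Cells were H295R, dosed for 48 h per modified OECD 456; activity fitted in both directions relative to DMSO.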

[8] = CEETOX_H295R_CORTIC: CeeTox H295R High-throughput Steroidogenesis Assay for Corticosterone (CORTIC) (AID 2283437); conditions: actives raise or lower the signal;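 further: corticosterone secreted into medium quantified by mass spectrometry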
How it was run: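 Corticosterone secreted into medium is measured by reverse-phase HPLC with tandem MS following liquid-liquid extraction. Cells are forskolin-stimulated (10 uM, 48 h) before 48 h test exposure; activity fitted in both directions against DMSO.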

[9] = CEETOX_H295R_CORTISOL: CeeTox H295R High-throughput Steroidogenesis Assay for Cortisol (AID 2283438); conditions: actives raise or lower the signal;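 further: cortisol secreted into medium quantified by LC-MS/MS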
How it was run: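 Human adrenocortical H295R cells (passage ≤10) received test chemicals for 48 h after forskolin priming. Secreted cortisol was measured by LC-MS/MS.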

[10] = CEETOX_H295R_DOC: CeeTox H295R High-throughput Steroidogenesis Assay for DOC (AID 2283439); conditions: actives raise or lower the signal
How it was run: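 Secreted DOC was quantified from H295R media by HPLC-MS/MS after 48 h chemical exposure following 48 h forskolin (10 uM) prestimulation. Values were fitted in both directions relative to DMSO, the negative control and baseline.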

[11] = CEETOX_H295R_ESTRADIOL: CeeTox H295R High-throughput Steroidogenesis Assay for Estradiol (AID 2283440); conditions: actives raise or lower the signal;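 further: estradiol secreted into medium quantified by LC-MS/MS after dansyl derivatisation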
How it was run: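 Estradiol secreted into the medium was measured by tandem mass spectrometry after liquid-liquid extraction and dansylation. Human H295R cells had been forskolin-primed (10 uM, 48 h) before a 48 h chemical exposure with 0.1% DMSO.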

[12] = CEETOX_H295R_ESTRONE: CeeTox H295R High-throughput Steroidogenesis Assay for Estrone (AID 2283441); conditions: actives raise or lower the signal;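 further: estrone secreted into medium measured by LC-MS/MS after dansyl derivatization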;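 on AC50: human adrenal H295R cells prestimulated with forskolin for two days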
How it was run: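 H295R cells; 48 h forskolin (10 uM) prestimulation; 48 h compound exposure, 0.1% DMSO final. Medium estrone: MTBE extraction, dansyl derivatization, HPLC-MS/MS. Bidirectional fit vs DMSO.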

[13] = CEETOX_H295R_PROG: CeeTox H295R High-throughput Steroidogenesis Assay for Progesterone (PROG) (AID 2283442); conditions: actives raise or lower the signal
How it was run: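 Steps: seed H295R cells and let them adhere overnight; prime 48 h with 10 uM forskolin; dose with compound in DMSO at 0.1% final for 48 h; extract medium steroids with MTBE; measure progesterone by LC-MS/MS. MTT viability was run in the same wells.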

[14] = read-out: Tumor necrosis factor receptor superfamily member 6 (Homo sapiens) (UniProt P25445); assay: LTEA_HepaRG_FAS: Life Technologies and Expression Analysis (LTEA) Assay for Fas cell surface death receptor (FAS) using HepaRG (AID 2283447); conditions: mRNA level, 48 h; actives raise or lower the signal
How it was run: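 FAS transcript level was measured by TaqMan qRT-PCR against three housekeeping genes after 48 h chemical exposure. Cells were HepaRG, 0.5% DMSO vehicle, with a top concentration of 100 uM and half-log dilutions over eight points, in duplicate.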

[15] = read-out: Fatty acid synthase (Homo sapiens) (UniProt P49327); assay: LTEA_HepaRG_FASN: Life Technologies and Expression Analysis (LTEA) Assay for Fatty Acid Synthase (FASN) using HepaRG (AID 2283448); conditions: mRNA level, 48 h; actives raise or lower the signal;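 on AC50: differentiated human HepaRG liver cells in serum-free induction medium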
How it was run: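 Transcript-level assay: HepaRG liver cells are treated for 48 h across an eight-point range topping at 100 uM, and FASN mRNA, normalized to three housekeeping genes, is compared with DMSO controls in both directions.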

[16] = read-out: Cyclin Dependent Kinase Inhibitor 1A (CDKN1A), CDKN1A (gene 1026); assay: LTEA_HepaRG_CDKN1A: Life Technologies and Expression Analysis (LTEA) Assay for Cyclin Dependent Kinase Inhibitor 1A (CDKN1A) using HepaRG (AID 2283450); conditions: mRNA level, 48 h; actives raise or lower the signal
How it was run: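 Read-out is CDKN1A mRNA by TaqMan qRT-PCR, normalized to three housekeeping genes and fitted in both directions against the DMSO baseline. Human HepaRG cells were treated 48 h with test chemicals up to 100 uM in half-log steps, 0.5% DMSO.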

[17] = read-out: Cyclin D1 (CCND1), CCND1 (gene 595); assay: LTEA_HepaRG_CCND1: Life Technologies and Expression Analysis (LTEA) Assay for Cyclin D1 (CCND1) using HepaRG (AID 2283451); conditions: mRNA level, 48 h; actives raise or lower the signal;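 on AC50: differentiated human HepaRG liver cells in serum-free induction medium; TaqMan qRT-PCR transcript level normalised to ACTB GAPDH and POLR2A housekeeping genes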
How it was run: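 HepaRG plated 48 h, medium switched to serum-free induction medium, chemicals added in duplicate (top 100 uM, half-log steps, 0.5% DMSO) for 48 h, cells lysed, RNA measured by TaqMan qRT-PCR.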

[18] = read-out: catalase (CAT), CAT (gene 847); assay: LTEA_HepaRG_CAT: Life Technologies and Expression Analysis (LTEA) Assay for catalase (CAT) using HepaRG (AID 2283452); conditions: mRNA level, 48 h; actives raise or lower the signal;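 on AC50: TaqMan qRT-PCR signal normalized to ACTB GAPDH and POLR2A housekeeping genes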
How it was run: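 Expression of CAT was quantified by TaqMan qRT-PCR with ACTB/GAPDH/POLR2A normalization after 48 h chemical exposure of HepaRG. Eight-point half-log series, top 100 uM, in 0.5% DMSO; gain or loss fitted against vehicle.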

[19] = read-out: Cyclin D2 (CCND2), CCND2 (gene 894); assay: LTEA_HepaRG_CCND2: Life Technologies and Expression Analysis (LTEA) Assay for Cyclin D2 (CCND2) using HepaRG (AID 2283449); conditions: mRNA level, 48 h; actives raise or lower the signal
How it was run: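 Read-out is CCND2 mRNA level measured by qRT-PCR in human HepaRG liver cells and normalised to three housekeeping genes. Chemicals were applied for 48 h at up to 100 uM, with gain or loss fitted relative to 0.5% DMSO.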

Measured: AC50

Chain of Fatty acid synthase (Homo sapiens) (P49327 whole entry, looked up): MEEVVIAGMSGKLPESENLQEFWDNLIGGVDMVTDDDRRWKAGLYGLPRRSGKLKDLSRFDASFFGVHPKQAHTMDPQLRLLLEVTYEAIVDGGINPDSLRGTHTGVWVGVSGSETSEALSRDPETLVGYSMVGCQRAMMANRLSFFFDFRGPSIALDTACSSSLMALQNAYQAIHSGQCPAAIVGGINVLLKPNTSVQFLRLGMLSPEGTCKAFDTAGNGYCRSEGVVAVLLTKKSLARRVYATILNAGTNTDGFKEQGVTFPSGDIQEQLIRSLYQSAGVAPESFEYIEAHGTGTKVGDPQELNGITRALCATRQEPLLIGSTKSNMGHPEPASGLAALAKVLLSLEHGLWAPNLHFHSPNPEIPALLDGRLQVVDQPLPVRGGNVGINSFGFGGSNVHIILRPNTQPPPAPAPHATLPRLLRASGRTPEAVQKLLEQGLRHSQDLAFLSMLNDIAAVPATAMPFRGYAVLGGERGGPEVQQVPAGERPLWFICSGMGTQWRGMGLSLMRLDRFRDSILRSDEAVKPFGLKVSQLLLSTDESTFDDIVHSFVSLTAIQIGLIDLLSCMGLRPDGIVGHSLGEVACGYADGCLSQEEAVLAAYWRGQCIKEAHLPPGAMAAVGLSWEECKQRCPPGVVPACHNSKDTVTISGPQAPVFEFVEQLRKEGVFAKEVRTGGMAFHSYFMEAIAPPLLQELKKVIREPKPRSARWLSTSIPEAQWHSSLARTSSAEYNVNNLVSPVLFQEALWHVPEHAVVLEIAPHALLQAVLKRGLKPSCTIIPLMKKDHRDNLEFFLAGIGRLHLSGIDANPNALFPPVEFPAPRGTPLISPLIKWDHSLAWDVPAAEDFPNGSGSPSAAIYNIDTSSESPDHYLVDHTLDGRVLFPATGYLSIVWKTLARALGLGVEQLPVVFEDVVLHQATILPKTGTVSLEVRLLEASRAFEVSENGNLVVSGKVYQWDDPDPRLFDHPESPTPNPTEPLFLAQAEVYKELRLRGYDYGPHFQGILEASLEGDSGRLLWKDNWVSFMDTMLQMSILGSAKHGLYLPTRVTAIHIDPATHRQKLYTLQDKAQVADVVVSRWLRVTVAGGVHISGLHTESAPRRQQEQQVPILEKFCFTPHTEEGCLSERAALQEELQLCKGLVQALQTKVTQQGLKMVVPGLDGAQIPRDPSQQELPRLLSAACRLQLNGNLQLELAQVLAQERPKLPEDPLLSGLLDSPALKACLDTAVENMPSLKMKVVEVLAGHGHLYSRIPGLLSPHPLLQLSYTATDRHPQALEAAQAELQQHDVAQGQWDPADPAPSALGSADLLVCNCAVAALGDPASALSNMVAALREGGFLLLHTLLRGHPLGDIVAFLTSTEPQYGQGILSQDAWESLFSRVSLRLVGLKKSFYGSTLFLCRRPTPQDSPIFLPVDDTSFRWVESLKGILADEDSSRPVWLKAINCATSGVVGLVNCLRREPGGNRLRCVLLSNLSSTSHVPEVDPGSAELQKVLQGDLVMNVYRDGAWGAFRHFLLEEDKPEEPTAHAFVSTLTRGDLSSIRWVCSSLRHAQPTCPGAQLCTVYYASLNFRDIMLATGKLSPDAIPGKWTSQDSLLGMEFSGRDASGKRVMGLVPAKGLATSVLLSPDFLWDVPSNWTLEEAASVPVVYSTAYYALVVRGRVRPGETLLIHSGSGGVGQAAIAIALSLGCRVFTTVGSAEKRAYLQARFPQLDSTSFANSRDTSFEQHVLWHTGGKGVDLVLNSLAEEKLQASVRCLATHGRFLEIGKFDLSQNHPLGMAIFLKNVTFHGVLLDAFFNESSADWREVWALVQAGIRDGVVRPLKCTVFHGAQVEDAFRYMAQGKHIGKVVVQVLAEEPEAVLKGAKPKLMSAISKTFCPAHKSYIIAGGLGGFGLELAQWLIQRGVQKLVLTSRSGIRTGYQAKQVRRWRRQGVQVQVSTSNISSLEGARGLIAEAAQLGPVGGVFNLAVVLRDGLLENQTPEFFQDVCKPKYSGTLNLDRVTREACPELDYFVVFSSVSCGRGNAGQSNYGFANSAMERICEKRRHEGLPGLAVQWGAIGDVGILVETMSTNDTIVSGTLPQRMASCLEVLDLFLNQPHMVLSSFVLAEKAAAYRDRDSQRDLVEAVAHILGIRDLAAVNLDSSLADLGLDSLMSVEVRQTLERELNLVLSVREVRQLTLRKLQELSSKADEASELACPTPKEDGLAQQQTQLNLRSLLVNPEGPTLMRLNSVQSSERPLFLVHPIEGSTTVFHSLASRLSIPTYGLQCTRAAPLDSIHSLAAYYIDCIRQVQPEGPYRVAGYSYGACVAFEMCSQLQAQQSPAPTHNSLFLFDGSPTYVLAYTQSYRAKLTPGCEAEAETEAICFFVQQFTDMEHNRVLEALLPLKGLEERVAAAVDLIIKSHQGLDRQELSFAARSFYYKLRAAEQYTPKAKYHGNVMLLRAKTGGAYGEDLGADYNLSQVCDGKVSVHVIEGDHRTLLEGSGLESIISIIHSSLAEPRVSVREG
Chain of Retinoic acid receptor RXR-alpha (Homo sapiens) (P19793 whole entry, looked up): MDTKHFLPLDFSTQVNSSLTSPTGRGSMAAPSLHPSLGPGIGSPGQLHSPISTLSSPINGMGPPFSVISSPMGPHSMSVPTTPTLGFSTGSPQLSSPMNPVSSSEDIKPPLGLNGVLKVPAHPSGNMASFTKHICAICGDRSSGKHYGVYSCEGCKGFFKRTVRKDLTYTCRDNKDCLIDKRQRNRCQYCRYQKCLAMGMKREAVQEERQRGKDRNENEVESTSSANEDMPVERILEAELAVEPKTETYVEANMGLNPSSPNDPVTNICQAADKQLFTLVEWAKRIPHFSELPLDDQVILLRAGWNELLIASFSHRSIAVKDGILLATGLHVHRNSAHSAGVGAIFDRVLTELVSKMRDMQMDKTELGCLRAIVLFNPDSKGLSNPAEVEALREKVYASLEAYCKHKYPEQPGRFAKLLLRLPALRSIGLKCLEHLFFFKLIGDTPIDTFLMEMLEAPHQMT
Chain of Peroxisome proliferator-activated receptor gamma (Homo sapiens) (P37231 whole entry, looked up, the tested form may be a part): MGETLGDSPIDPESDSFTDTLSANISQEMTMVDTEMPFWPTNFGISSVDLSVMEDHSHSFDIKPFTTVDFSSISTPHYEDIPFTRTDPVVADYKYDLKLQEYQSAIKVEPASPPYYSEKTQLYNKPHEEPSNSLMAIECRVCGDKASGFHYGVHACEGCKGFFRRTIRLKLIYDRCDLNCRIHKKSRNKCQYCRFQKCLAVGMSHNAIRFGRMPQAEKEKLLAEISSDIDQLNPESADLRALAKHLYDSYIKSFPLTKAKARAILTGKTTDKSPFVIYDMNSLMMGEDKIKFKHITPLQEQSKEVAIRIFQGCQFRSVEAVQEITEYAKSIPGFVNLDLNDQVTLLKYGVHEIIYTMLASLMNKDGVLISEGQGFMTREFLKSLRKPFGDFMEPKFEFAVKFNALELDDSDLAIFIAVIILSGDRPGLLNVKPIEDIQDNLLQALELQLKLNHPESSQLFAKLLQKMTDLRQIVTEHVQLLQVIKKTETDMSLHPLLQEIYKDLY

CC(C)Oc1cc(-n2nc(C(C)(C)C)oc2=O)c(Cl)cc1Cl
active: [1] 74.7 µM | [5] 951 nM | [16] 84.1 µM | [18] 50 µM
inactive: [1] | [2] | [3] | [4] | [6] | [7] | [8] | [9] | [10] | [11] | [12] | [13] | [14] | [15] | [17]

CCOC(=O)C(Cl)Cc1cc(-n2nc(C)n(C(F)F)c2=O)c(F)cc1Cl (configuration not stated)
inactive: [1] | [2] | [3] | [4] | [5] | [8] | [9] | [11] | [12] | [13] | [14] | [15] | [16] | [17] | [18]
active: [6] 50 µM | [10] 17.2 µM

CON(C)C(=O)Nc1ccc(Cl)c(Cl)c1
active: [15] 4.86 µM | [16] 85.8 µM | [17] 26.6 µM
inactive: [1] | [2] | [3] | [4] | [5] | [6] | [8] | [9] | [10] | [13] | [14] | [19] | [18]

CCON=C(CC)C1=C(O)CC(c2c(C)cc(C)cc2C)CC1=O (configuration not stated)
active: [15] 50 µM
inactive: [1] | [2] | [3] | [4] | [5] | [6] | [7] | [8] | [9] | [10] | [13] | [14] | [19] | [16] | [17] | [18]

CCCCC(CC)COC(=O)c1ccccc1C(=O)OCC(CC)CCCC (configuration not stated)
inactive: [1] | [2] | [3] | [14] | [15] | [19] | [16] | [17] | [18]

COP(=S)(OC)Oc1nc(Cl)c(Cl)cc1Cl
inactive: [1] | [2] | [3] | [8] | [9] | [10] | [11] | [12] | [14] | [15] | [19] | [16] | [17] | [18]

CCOc1cc(Oc2ccc(C(F)(F)F)cc2Cl)ccc1[N+](=O)[O-]
inactive: [1] | [2] | [3] | [4] | [5] | [6] | [8] | [9] | [10] | [13] | [19] | [16] | [17]
active: [11] 1.78 µM | [12] 3.32 µM | [14] 14.4 µM | [15] 32 µM | [18] 36.2 µM

CCNc1nc(Cl)nc(NCC)n1
active: [12] 8.07 µM
inactive: [1] | [2] | [3] | [4] | [5] | [6] | [8] | [9] | [10] | [11] | [13] | [14] | [15] | [19] | [16] | [17] | [18]

C#CCOS(=O)OC1CCCCC1Oc1ccc(C(C)(C)C)cc1 (configuration not stated)
active: [1] 31.6 µM | [14] 44.8 µM | [15] 27.5 µM | [16] 12.9 µM | [18] 20.5 µM
inactive: [1] | [2] | [3] | [19] | [17]

CC1=C(C(=O)Nc2ccccc2)SCCO1
inactive: [1] | [2] | [3] | [4] | [5] | [6] | [7] | [8] | [9] | [10] | [12] | [13] | [14] | [19] | [16]
active: [11] 21.2 µM | [15] 30.8 µM | [17] 50 µM | [18] 12.8 µM
